# Screening results (PubChem BioAssay)
# LASV entry inh: blocks Lassa virus binding to or entry into cells; Lassa virus pseudotype entry inhibition, cell reporter; Potency, µM (top dose mostly 37.9 µM), without a hit: at the top dose activity change, negative = inhibition, hits mostly inhibitors; 300,000 tested, 1.2% active; AID 540256; calls by dose curve; tested in HEK293 cells; also: potency is read from the fitted curve at half-maximal effect; nearly all actives have a fitted effect of over 50% in size
# FMDV inh: antivirals against foot and mouth disease virus; FMDV antiviral cell-based qHTS; Potency, µM (series often up to 57.9 µM), for the others: top-dose activity change, negative = inhibition, usual class: inhibitors; 410,000 tested, 1.2% active; calls by dose curve; tested in HEK293T cells; also: read-out not given here; potency is read from the fitted curve at half-maximal effect; nearly all actives have a fitted effect of over 45% in size
# Marburg entry inh: Marburg virus entry inhibition; Marburg virus pseudotyped entry inhibition, cell reporter; Potency, µM (top dose mostly 37.8 µM), for inactives: top-dose activity change, negative = inhibition, usual class: inhibitors; 300,000 tested, 1.8% active; AID 540276; calls by dose curve; tested in HEK293 cells; also: potency is read from the fitted curve at half-maximal effect
# HCMV antiviral: inhibitors of human cytomegalovirus. HFF cells, HCMV-luciferase reporter, 72 h; active compounds read low. activity change, negative = inhibition, % at 57.5 µM. 410,000 tested, 4.5% active. AID 1259415; in the data active = activity change below about -60%; inconclusive = no clear call, values can overlap the other calls; inactive = above about -39%
#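 Two-dose cell screen: HFF monolayers treated with compounds and infected with luciferase-expressing HCMV at 1 PFU/cell, 72 h at 37C, then lysed for luciferase measurement.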
# HCV inhibitor: blocks hepatitis C virus; Potency, µM (doses to about 41.8 µM), for the others: at the highest dose activity change, negative = inhibition, usual class: inhibitors; Huh7.5.1 HCVcc-Cre infection, luciferase reporter, 44 h; 340,000 tested, 3.4% active; active = well fitted inhibition curve with a large enough effect; inconclusive = small, poorly fitted or top-dose-only effect, or another doubt; inactive = no such curve, though single readings can be large or run the other way; also: potency is read from the fitted curve at half-maximal effect
#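 Cells (1,000/well) were plated 4 h before compound, then infected with HCVcc-Cre virus (~0.5 moi). After 44 h further culture, infection was read as luciferase luminescence following a 15 min substrate incubation at room temperature.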
# Numbers without * were called inactive; ? = inconclusive; · = no result shown; + = active, no number; ! = not active in a repeat; [ ] = remark or other dose. Shown are actives, neighbours in structure and some others; about 7.9% of the full set was active somewhere. % is scaled to controls: 0 for no effect and ±100 for the full control effect.
SMILES,LASV entry inh,FMDV inh,Marburg entry inh,HCMV antiviral,HCV inhibitor
CCC1=Nc2cc(C(=O)NCc3ccco3)ccc2Sc2ccc(Cl)cc21,?,-14.3%,?,-66.6*,?
CCn1c2ccccc2c2cc(NC(=O)c3cccc(OC)c3)ccc21,?,23.5%,?,45.3,11.2µM*
COc1cccc(-c2nc(N3CCCC3)c3ccccc3n2)c1O,6.1%,-11.2%,-10.4%[46.1 µM],22.4,5.01µM*
COc1cccc(/C=C2\SC(=S)N(CCCC(=O)N3CCCCC3)C2=O)c1,·,-14.7%,·,-20.5,12.6µM*
CN(CCCN1c2ccccc2CCc2ccccc21)CC(=O)c1ccc(Cl)cc1,·,4.1%,·,·,·
C[C@@]12CCOC13C=CC(=O)C=C3CC[C@H]2O (stereo not given in full),·,·,·,-13.1,·
COc1ccccc1-n1c(-c2ccccc2)c[n+]2c1CCc1ccccc1-2,2.82µM*,3.16µM*,?,-99.6*,3.98µM*
COC(=O)CC1COc2ccccc2N1C(=O)/C=C/c1ccccc1 (stereo not given),·,2.0%,·,-1.3,-13.5%
C/C(=N\NC(=O)c1ccc(Cl)cc1)c1ccccn1,1.26µM*,?,0.891µM*,-101.1*,3.16µM*
N#Cc1nc(-c2cccc3ccccc23)oc1NCCN1CCCCC1,-8.1%,5.3%,?,88.9,11.2µM*
Cc1ccc(CNC(=O)C2CCN(S(=O)(=O)Cc3ccccc3)CC2)cc1,-3.3%[46.1 µM],-12.5%,0.5%[46.1 µM],9.6,·
Cc1oc(-c2ccccc2)nc1Cn1cccc1C1=NC(c2ccccc2)CO1 (stereo not given),?,?,20µM*,-27.4,?
CC(=O)Nc1ccc(NC(=O)C2=COC3=NC(=O)N(Cc4ccccc4C)CCN23)cc1,·,·,·,-34.8,·
CCOC(=O)C1CCN(CCCSc2ccccc2)CC1,·,-0.4%,·,23.5,11.5%
CC(=O)c1c(C)[nH]c(C(=O)N2CCN(c3cc(Cl)ccc3C)CC2)c1C,6.51µM*,?,7.3µM*,12.8,?
COc1cc(NC(=O)CSc2nnc3ccccn23)cc(OC)c1,·,-8.5%,·,41.5,8.6%
O=C(Nc1ccc(O)c2c(=O)cc(-c3cccc(Cl)c3)oc12)c1ccccc1Cl,·,-10.3%,·,-37.4,?
C=CC[C@H](CC(=O)N(CCO)Cc1ccccc1)C(=O)N[C@@H](COC(=O)[C@H](CC=C)CC(=O)OC(C)(C)C)Cc1c[nH]c2ccccc12,·,?,·,52.7,?
CC(CCc1ccc(O)cc1)N1CCC(Oc2ccc(C(=O)N3CCCC3)cc2)CC1 (stereo not given),14.0%,-3.8%,2.2%,-60.3*,-0.6%
O=C(NNC(=O)c1ccccc1O)c1ccc(Cl)c(S(=O)(=O)N2CCc3ccccc32)c1,?,?,-28.6%[46.1 µM],-72.4*,?
CCOc1ccccc1Nc1nnc(SCC(=O)Nc2nc(-c3ccc(OC)cc3)cs2)s1,-2.2%[46.1 µM],9.6%,17.3%[46.1 µM],1.0,-15.3%
Cc1ccc(S(=O)(=O)c2nnn3c2nc(NCCc2ccccc2)c2sccc23)cc1,-1.6%[46.1 µM],-12.5%,·,-65.3*,·
O=C1NC(=O)N(Cc2ccco2)C(=O)/C1=C\c1cccn1CCOc1ccc(Cl)cc1,-15.1%,35.5µM*,11.9%,-33.9,-4.5%
Cc1oc(-c2ccccc2F)nc1CSCC(=O)N1CCN(c2ccccc2)CC1,-13.1%[46.1 µM],?,-26.9%[46.1 µM],?,·
CCCCn1nnnc1C(CCSC)N1CCC(n2c(=O)[nH]c3ccccc32)CC1 (stereo not given),·,-12.7%,·,-22.2,·
SMILES,LASV entry inh,FMDV inh,Marburg entry inh,HCMV antiviral,HCV inhibitor
CCc1nc(Sc2nnnn2-c2ccccc2)c2c3c(sc2n1)CCCC3,?,?,1.6%,-16.8,?
Cc1ccc(CC(=O)Nc2nccs2)cc1C,0.6%,25.5%,7.9%,-93.6*,10.1%
COc1cc(CN(C)c2ncnc3sccc23)ccc1OC(F)F,-11.0%,?,2.82µM*,?,?
COC(=O)[C@@]1(Sc2ccc(OC)cc2)CC(=O)N(c2ccc(OC)cc2)[C@@H]1c1ccc(OC(C)C)c(OC)c1,·,·,·,-4.8,·
Cc1ccc(C)c(NC(=O)/C(C#N)=C/c2cn(CC(=O)NCc3ccco3)c3ccccc23)c1,-17.1%,-7.7%,?,-99.5*,?
COc1ccccc1Nc1ccncc1[N+](=O)[O-],·,3.8%,·,-64.4*,5.8%
CC(=O)Nc1ccc(S(=O)(=O)NNc2cccc(C)c2)cc1,15.9%[46.1 µM],9.3%,16.7%[46.1 µM],11.2,-15.1%
O=C(NNC(=S)Nc1ccc(Cl)cc1Cl)c1cccnc1,·,71.8%,·,-64.2*,5.6%
O=C(NCCCN1CCCC1=O)c1cc2nc(-c3ccco3)cc(C(F)(F)F)n2n1,0.5%,10.3%,1.9%[46.1 µM],-0.9,-7.1%
CCOc1ccc(CNC(=O)C(C)n2nc(C)c3c(C)n(-c4ccccc4)nc3c2=O)cc1 (stereo not given),·,-23.5%,·,?,-29.4%
COc1cccc2sc(N(CCCN(C)C)C(=O)c3ccc(S(=O)(=O)N4CCCc5ccccc54)cc3)nc12,·,?,·,-71.3*,14.1µM*
CCN(c1ccccc1)S(=O)(=O)c1cc(C(=O)Nc2ccc(Br)cc2)ccc1F,11.6µM*,17.8µM*,?,-89.4*,2.82µM*!
Cc1ccc(Cn2c(C)c(C(=O)NCc3cccc(C(F)(F)F)c3)sc2=O)cc1,·,-13.3%,·,-15.9,·
COC(=O)N/N=C/c1ccc(OS(=O)(=O)c2ccc(C)cc2)c(OC)c1,7.94µM*,-4.3%,6.2%[46.1 µM],-34.8,0.4%
COc1cc(C(=O)Oc2ccc(/C=N/NC(=O)c3ccncc3)cc2)cc(OC)c1OC,·,-11.0%,·,21.5,-11.9%
O=C(Nc1ccc(NC(=O)c2cc3ccccc3o2)cc1)c1ccccc1,5.4%[46.1 µM],-12.8%,·,3.0,·
COc1cccc(-c2nc(N3CC(C)CC(C)C3)c3ccccc3n2)c1O (stereo not given),?,?,?,62.0,14.1µM*
O=C1NC[C@H](Cc2ccccc2)N(CC2CCN(CCCC3CCCC3)CC2)C1=O,·,-7.8%,·,-33.2,7.6%
COc1cc(Nc2nccc3[nH]c(-c4cccc(C(F)(F)F)c4)nc23)cc(OC)c1OC,·,·,·,7.2,·
COc1ccc(CN2CCNC(=O)C2CC(=O)N2CCCN(C(C)=O)CC2)c(OC)c1 (stereo not given),·,65.9%,·,-32.8,17.4%
O=C(OCn1ncc(Br)c(Br)c1=O)c1c(F)cccc1F,·,·,5.2%,·,2.82µM*
